PI4K2A block = qHTS for small molecular inhibitors of PI4K2A; Phosphatidylinositol 4-kinase type 2-alpha (Homo sapiens), Q9BTU6; purified PI4K2A, ADP-Glo luminescence, 1 h; active compounds read low; activity change, negative = inhibition, % at 76.9 µM; 0.13% of 420,000 active; AID 1346378, 2018; in the data active = activity change below about -50%; inconclusive = mostly about -30% to -49%;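 note: -100% = wells without enzyme as full effect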
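ADP-Glo luminescence measured ADP generated by PI4K2A enzyme (4 ug/mL before mixing) with 1.2 mM PI substrate (pre-mix) and 300 microM ATP (pre-mix). Tris pH7.5 buffer with MgCl2, Triton X-100; 1 h reaction at ambient temperature.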
rTrxR1 inhibitor = qHTS Assay for Inhibitors of Mammalian Selenoprotein Thioredoxin Reductase 1 (TrxR1): qHTS | Thioredoxin reductase 1, cytoplasmic (Rattus norvegicus), O89049 | recombinant rTrxR1, NADPH fluorescence consumption, selenite substrate | Potency, µM (series often up to 114 µM), for the others: at the highest dose activity change, negative = inhibition, most hits filed as inhibitors | 1% of 390,000 active | AID 588453, 2011; note: potency is the fitted concentration of half-maximal effect; nearly all actives have a fitted effect of over 65% in size
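Rat TrxR1 (90 nM in the dispensed reagent) was pre-reduced with 400 uM NADPH for 5 min at room temperature, then incubated with compound for 15 min. After 400 uM selenite was added, NADPH fluorescence (Ex 340/Em 450 nm) was followed for 8 min.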
Giardia kill = Small Molecules that selectively kill Giardia lamblia: qHTS; Giardia lamblia trophozoite viability; activity change, % at 7.66 µM, hits read low; 0.15% of 340,000 active; in the data active = activity change below about -80%; inconclusive = between about -30% and that limit;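 note: parasites exposed to compound for two days anaerobically before the ATP read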
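Giardia trophozoites, 100 cells per well, were exposed to compounds for 48 hrs at 37 deg C under anaerobic conditions; viability was then read as ATP content by bioluminescence after 15-30 min at room temperature.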
GALK inhibitor = qHTS Assay for Inhibitors of Human Galactokinase (GALK) | AID 1868, 2009 | Purified GALK, Kinase-Glo residual ATP luminescence | Potency, µM (highest dose often 57.5 µM), without a hit: top-dose activity change, negative = inhibition, usual class: inhibitors | 0.007% of 270,000 active; note: potency is the fitted concentration of half-maximal effect
Target sequence (P51570 whole entry, looked up): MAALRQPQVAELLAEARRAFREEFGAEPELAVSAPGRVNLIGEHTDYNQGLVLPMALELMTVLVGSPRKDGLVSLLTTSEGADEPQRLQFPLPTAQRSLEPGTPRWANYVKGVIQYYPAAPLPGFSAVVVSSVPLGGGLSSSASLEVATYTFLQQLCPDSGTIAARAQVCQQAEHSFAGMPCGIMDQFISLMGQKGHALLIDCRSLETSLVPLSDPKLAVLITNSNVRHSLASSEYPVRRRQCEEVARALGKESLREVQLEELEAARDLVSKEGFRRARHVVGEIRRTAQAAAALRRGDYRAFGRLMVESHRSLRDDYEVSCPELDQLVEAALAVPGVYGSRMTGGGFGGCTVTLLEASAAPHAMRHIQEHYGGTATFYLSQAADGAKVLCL
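The enzyme phosphorylates galactose (100 uM) using ATP (35 uM); inhibition is detected as higher residual ATP, quantified by bioluminescence after 1 h reaction at room temperature, pH 8.0.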
FBPA coupling cs = qHTS Assay for Inhibitors of Fructose-1,6-bisphosphate Aldolase from Giardia Lamblia: Coupling assay counterscreen | coupling enzyme system counterscreen, AmpLite Red fluorescence | activity change, negative = inhibition, % at 58.2 µM, hits read low | 0.67% of 290,000 active | AID 2472, 2010; in the data active = activity change below about -30%
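Compounds tested against the coupling enzymes alone at 57.5 uM final; readout was AmpLite Red fluorescence (525/598 nm) after 20 min at RT.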
TrxR1 substrate = qHTS Assay for Substrates of Mammalian Selenoprotein Thioredoxin Reductase 1 (TrxR1): qHTS; Thioredoxin reductase 1, cytoplasmic (Rattus norvegicus), O89049; purified TrxR1 substrate turnover, NADPH consumption readout; Potency, µM (titrated, usually from 114 µM), for inactives: top-dose activity change, negative = substrate turnover; 0.01% of 390,000 active; note: potency is the fitted concentration of half-maximal effect; nearly all actives have a fitted effect of over 50% in size
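Rat TrxR1, dispensed at 90 nM, was prereduced with 400 uM NADPH (final) for 5 min at ~22 deg C, then incubated with compound 15 min before 400 uM selenite. A first-read NADPH fluorescence drop versus no-compound background flagged substrates.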
Active calls of the source: *; i = inactive; u = inconclusive; x = no result given; [ ] = another dose, or the depositor's remark. Shown are actives, neighbours in structure and some others; about 1.5% of the full set was active somewhere. Unless noted, calls come from the whole dose curve; as a rule, active = well fitted curve in the direction sought with a large enough effect; inconclusive = small, poorly fitted or top-dose-only effect, or another doubt; inactive = no such curve, though single readings can be large; an effect the other way counts as inactive or inconclusive. Unless noted, % is set by controls: 0 for no effect and ±100 for the full control effect.

SMILES | PI4K2A block | rTrxR1 inhibitor | Giardia kill | GALK inhibitor | FBPA coupling cs | TrxR1 substrate
CCOC(=O)CCN(SN(C)C(=O)Oc1cccc2c1OC(C)(C)C2)C(C)C | x | x | x | x | -2.3 | x
O=C(c1ccc2nc(-c3ccco3)c(-c3ccco3)nc2c1)N1CCC2(CC1)OCCO2 | -13.4 | 4.47µM* | 9.8 | 1.2% | -44.7* | 3.2%
O=C1NC(=O)C(=Cc2ccc(N3CCN(C(=O)c4ccccc4)CC3)c([N+](=O)[O-])c2)C(=O)N1 | -14.7 | 10µM* | -13.9 | 0.2% | 4.8 | -9.4%
COc1ccc(N2C(=O)CC(N3CCC(n4c(=O)[nH]c5ccccc54)CC3)C2=O)cc1 (stereo not drawn) | -2.7 | u | 11.4 | 5.4% | 2.9 | 11.9%
COc1ccc(CN2C(=O)NC(=O)/C(=C\c3ccco3)C2=O)cc1 | -24.1 | u | -4.7 | 4.3% | 0.8 | -4.8%
CN1CCc2cc3c(c4c2[C@H]1Cc1ccccc1-4)OCO3 | x | x | x | x | -33.4* | x
C=CCN1CC[C@]23c4c5ccc(O)c4O[C@@H]2/C(=N/N=C2\CC[C@@]4(O)C6Cc7ccc(O)c8c7[C@@]4(CCN6CC=C)[C@@H]2O8)CC[C@@]3(O)C1C5 | 2.2 | 20µM* | x | x | x | 16.6%[57.1 µM]
O=C(CCl)NN=C(c1ccccc1)c1ccccc1 | -4.5 | 14.1µM* | 36.0 | 15.2% | -2.2 | 6.8%[57.1 µM]
C[C@@H]1CC[C@H]2[C@@H](C)C(=O)O[C@@H]3OC4(C)CC[C@@H]1[C@]32OO4 | x | x | x | x | 1.5 | x
O=C1NC(=O)N(Cc2ccc(F)cc2)C(=O)/C1=C\c1ccc([N+](=O)[O-])s1 | -14.6 | 39.8µM* | -7.6 | x | -5.6 | -10.8%
C=CCN1CC[C@]23c4c5ccc(O)c4O[C@H]2C(=O)CC[C@@]3(O)[C@H]1C5 | 2.0 | u | u | -0.4% | 2.1 | 2.6%
CNc1ccc2oc(C[C@H]3O[C@]4(CC[C@H]3C)O[C@H]([C@H](C)C(=O)c3ccc[nH]3)[C@H](C)C[C@H]4C)nc2c1C(=O)O | x | x | x | x | -10.1 | x
COc1cccc2c1C(=O)c1c(O)c3c(c(O)c1C2=O)C[C@@](O)(C(=O)CO)CC3OC1CC(N2CCOC(OC)C2)C(O)C(C)O1 (stereo partly drawn) | -11.2 | x | x | x | x | x
CN(N=O)c1ccc(O)c(O)c1 | -57.4* | 0.947µM* | x | x | x | -6.4%[57.1 µM]
CCOC(C(=O)OCCN(C)C)(c1ccccc1)c1ccccc1 | 3.8 | x | x | x | x | x
COc1cc2c(c3oc4cccc(O)c4c(=O)c13)C1C=CO[C@@H]1O2 (stereo partly drawn) | x | x | x | x | 0.9 | x
COc1cc(OC)c(OC)cc1/C=C1\C(=O)NC(=O)N(Cc2ccccc2)C1=O | -23.4 | u | -2.7 | 5.6% | 1.5 | 4.3%[57.1 µM]
Cc1nn(Cc2ccccc2)c(C)c1C=C1C(=O)NC(=O)NC1=O | u | 35.5µM* | 41.2 | -0.1% | 0.1 | -11.6%
CN1CCN(c2ncc(C=O)s2)CC1 | 2.8 | 4.0% | 3.9 | 0.2% | -37.4* | -12.5%
O=C(Nc1cccc(C(=O)Nc2cc(C(=O)Nc3ccc([S+](=O)([O-])[O-])c4cc([S+](=O)([O-])[O-])cc(SOOO)c34)ccc2F)c1)Nc1cccc(C(=O)Nc2cc(C(=O)Nc3ccc([S+](=O)([O-])[O-])c4cc([S+](=O)([O-])[O-])cc([S+](=O)([O-])[O-])c34)ccc2F)c1 | x | x | x | x | 15.2 | x
CC(Cc1ccccc1)NCCCCl (stereo not drawn) | 1.5 | x | x | x | x | x
CC1=CC2OC3CC4OC(=O)C=CC=CC(C(C)O)OCC(O)C(C)CC(=O)OCC2(CC1O)C4(C)C31CO1 (stereo not drawn) | 2.3 | 44.7µM* | u | x | x | 1.5%
COc1ccc(CN2C(=O)NC(=O)/C(=C/c3ccc([N+](=O)[O-])s3)C2=O)cc1 | -22.1 | 39.8µM* | -20.1 | 0.2% | -3.6 | -5.4%
NC(=O)CI | -54.3* | 0.6%[57.1 µM] | x | x | x | 3.1%[57.1 µM]
CCOC(=O)C1(c2ccccc2)CCN(CCc2ccc(N)cc2)CC1 | 2.2 | x | x | x | x | x
SMILES | PI4K2A block | rTrxR1 inhibitor | Giardia kill | GALK inhibitor | FBPA coupling cs | TrxR1 substrate
COc1ccc(N2C(=O)CS(=O)C(c3ccccc3)C2=O)cc1 (stereo not drawn) | -10.4 | 50.1µM* | 19.3 | 7.4% | 3.3 | 2.7%
C=C/C(=C/C(=O)C[C@H](C)C[C@@H](C)CC[C@H](O)[C@H](C)C(=O)C[C@@H](O)[C@H](C)[C@@H](C)OC(=O)C[C@@H](O)C1=C(C)C(=O)OC1=O)CC | x | x | x | x | 1.6 | x
O=C(c1ccco1)N1CCN(C(=O)c2ccc(COc3ccc(Cl)cc3Cl)o2)CC1 | -0.7 | 7.08µM* | 3.8 | x | x | -3.0%[57.1 µM]
C[C@@H]1C[C@@H]([C@H](O)CC2CC(=O)NC(=O)C2)C(=O)[C@@H](C)C1 | 2.4 | 12.4% | -81.9* | x | -1.1 | 4.3%
C[C@@H]1CO1 | x | x | x | x | -1.0 | x
CN1C(=O)C(=Cc2ccc(N3CCOCC3)c([N+](=O)[O-])c2)C(=O)N(C)C1=O | x | x | x | -1.9% | 2.6 | x
CC1=CC2OC3CC4OC(=O)C=CC=CC(=O)OCCC(C)C(O)C(=O)OCC2(CC1O)C4(C)C31CO1 (stereo not drawn) | 5.8 | 5.5%[11.4 µM] | u | x | x | 2.1%[11.4 µM]
NCC(=O)c1ccccc1 | 3.6 | 16.2% | 0.0 | x | -1.3 | 2.7%
CC[C@H](C)/C=C(C)/C=C/C1=CC2=C(Cl)C(=O)[C@](C)(OC(C)=O)C(=O)C2=CO1 | u | 50.1µM* | -9.7 | x | x | -2.2%
O=C1NC(=S)N(c2ccccc2)C(=O)/C1=C/c1ccco1 | u | 20µM* | -24.1 | 3.2% | 0.5 | -6.2%
COc1ccccc1-n1c(O)c(/C=N/NC(=S)Nc2ccccc2)c(=O)[nH]c1=S | -4.7 | 10µM* | -12.4 | 1.4% | -10.2 | 1.5%
Cc1nn(Cc2ccccc2)c(C)c1C(=O)NCc1ccccc1 | -2.4 | 27.2%[57.1 µM] | 5.0 | 10.7% | 0.4 | -4.2%[57.1 µM]
Fc1cc(Br)ccc1CBr | -6.7 | x | x | x | x | x
O=c1[nH]cc(N(CCCl)CCCl)c(=O)[nH]1 | -67.3* | x | x | x | x | x
COc1cc(OC)c(OC)cc1/C=C1/C(=O)NC(=O)N(Cc2ccccc2)C1=O | -52.7* | -23.4% | -23.3 | 0.0% | 1.9 | -6.7%
Cc1cc(C)cc(OCCOc2cccc(C=C3C(=O)NC(=O)NC3=O)c2)c1 | -28.0 | 11.2µM* | -21.5 | -1.4% | 0.2 | 0.7%
C[C@]12CCC(=O)C=C1CC[C@@H]1[C@H]3CC[C@](C)(O)[C@@]3(C)CC[C@@H]12 | i | x | x | x | x | x

Bioassay records as filed in PubChem.
